# From PubChem BioAssay
# Activity calls are given as the source filed them.
# Assays:
# [1] = test system: Plasmodium falciparum Sir2 (PF13_0152, Sir2A); test: pfSir2 binders on small-molecule microarrays, primary screen, biochemical, small-molecule microarray, 635 nm fluorescence (AID 1098); details: small-molecule microarray binding, fluorescence 635 nm; higher = more signal;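 also: score merges spot fluorescence intensity with its signal-to-noise ratio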
# [2] = small-molecule microarray binders of probe aDKK1, primary screen, biochemical, biotinylated probe, 635/667 nm fluorescence (AID 1099); details: higher = more signal;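 also: score merges 667nm spot fluorescence with signal to noise across triplicate slides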
# [3] = small-molecule microarray binders of probe aCHRDL2, primary screen, biochemical, biotinylated probe, 635/667 nm fluorescence (AID 1100); details: higher = more signal
# [4] = splicing luciferase reporter signal modulators, primary screen, spliceosome inhibition project, cell-based, HEK293, splice +/- reporter (AID 1101); details: luminescence, 24 h, higher = more signal, called active from +8 up or from −8 down;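 also: HEK293 cells carrying a splicing-competent luciferase reporter gene; test concentration not given here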
# [5] = target: Fibroblast growth factor 10 (Homo sapiens) (UniProt O15520); test: FGF10 binders on small-molecule microarrays, primary screen, biochemical, small-molecule microarray, 635 nm fluorescence (AID 1102); details: FGF10 binding, fluorescence 635 nm, higher = more signal
# Chain of Fibroblast growth factor 10 (Homo sapiens) (O15520 whole entry, looked up): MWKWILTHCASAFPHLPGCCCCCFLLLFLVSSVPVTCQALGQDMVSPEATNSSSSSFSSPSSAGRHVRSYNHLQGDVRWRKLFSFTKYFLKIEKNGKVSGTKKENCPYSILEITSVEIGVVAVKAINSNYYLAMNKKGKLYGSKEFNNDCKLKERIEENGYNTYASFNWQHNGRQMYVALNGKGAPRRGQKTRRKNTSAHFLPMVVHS
# [6] = test system: glycogen synthase kinase-3 (GSK3A per assay name; protocol says GSK3B); test: GSK3 binders on small-molecule microarrays, primary screen, biochemical, small-molecule microarray, 635 nm fluorescence, GSK3A (AID 1103); details: small-molecule microarray binding, fluorescence 635 nm; higher = more signal; also: the record names both GSK3A and GSK3B
# [7] = target: Epidermal growth factor receptor (Homo sapiens) (UniProt P00533); test: EGFR binders on small-molecule microarrays, primary screen, biochemical, small-molecule microarray, 635 nm fluorescence (AID 1104); details: EGFR binding, higher = more signal;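 also: score merges 667 nm emission intensity with spot signal to noise over triplicate slides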
# Chain of Epidermal growth factor receptor (Homo sapiens) (P00533 whole entry, looked up): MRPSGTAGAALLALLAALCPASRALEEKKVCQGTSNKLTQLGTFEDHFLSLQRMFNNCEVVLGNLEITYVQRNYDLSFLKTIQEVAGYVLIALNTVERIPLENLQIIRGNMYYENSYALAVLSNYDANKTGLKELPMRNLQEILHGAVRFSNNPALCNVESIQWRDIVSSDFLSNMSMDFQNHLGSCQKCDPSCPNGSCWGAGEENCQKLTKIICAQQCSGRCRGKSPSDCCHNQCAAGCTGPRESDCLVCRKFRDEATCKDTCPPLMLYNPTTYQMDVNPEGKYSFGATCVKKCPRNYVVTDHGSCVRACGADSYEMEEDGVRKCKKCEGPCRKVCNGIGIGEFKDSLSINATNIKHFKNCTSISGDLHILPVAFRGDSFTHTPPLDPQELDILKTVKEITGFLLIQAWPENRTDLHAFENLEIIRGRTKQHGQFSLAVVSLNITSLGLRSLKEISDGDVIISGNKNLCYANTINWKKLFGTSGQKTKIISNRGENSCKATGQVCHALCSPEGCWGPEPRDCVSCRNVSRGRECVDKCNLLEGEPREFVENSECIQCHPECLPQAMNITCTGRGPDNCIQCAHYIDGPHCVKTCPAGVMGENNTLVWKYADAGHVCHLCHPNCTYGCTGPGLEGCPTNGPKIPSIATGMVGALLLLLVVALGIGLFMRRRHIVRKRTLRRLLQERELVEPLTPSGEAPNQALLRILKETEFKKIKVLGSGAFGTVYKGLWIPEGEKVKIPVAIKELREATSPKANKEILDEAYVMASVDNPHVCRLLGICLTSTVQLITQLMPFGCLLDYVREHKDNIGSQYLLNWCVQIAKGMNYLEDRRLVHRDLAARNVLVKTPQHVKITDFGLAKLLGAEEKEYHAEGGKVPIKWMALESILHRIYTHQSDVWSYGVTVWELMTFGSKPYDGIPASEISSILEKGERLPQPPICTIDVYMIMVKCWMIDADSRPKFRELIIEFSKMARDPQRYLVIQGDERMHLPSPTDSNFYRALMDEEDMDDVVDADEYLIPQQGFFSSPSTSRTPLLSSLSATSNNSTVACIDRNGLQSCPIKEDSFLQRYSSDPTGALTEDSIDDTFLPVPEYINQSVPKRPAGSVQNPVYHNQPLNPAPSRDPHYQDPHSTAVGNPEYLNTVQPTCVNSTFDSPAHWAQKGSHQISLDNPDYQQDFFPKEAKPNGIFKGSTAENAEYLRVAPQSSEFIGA
# [8] = target: Follistatin-related protein 3 (Homo sapiens) (UniProt O95633); test: FSTL3 binders on small-molecule microarrays, primary screen, biochemical, small-molecule microarray, 635 nm fluorescence (AID 1105); details: FSTL3 binding, higher = more signal;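 also: score merges emission near 667 nm and signal to noise per printed spot across three slides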
# Chain of Follistatin-related protein 3 (Homo sapiens) (O95633 whole entry, looked up): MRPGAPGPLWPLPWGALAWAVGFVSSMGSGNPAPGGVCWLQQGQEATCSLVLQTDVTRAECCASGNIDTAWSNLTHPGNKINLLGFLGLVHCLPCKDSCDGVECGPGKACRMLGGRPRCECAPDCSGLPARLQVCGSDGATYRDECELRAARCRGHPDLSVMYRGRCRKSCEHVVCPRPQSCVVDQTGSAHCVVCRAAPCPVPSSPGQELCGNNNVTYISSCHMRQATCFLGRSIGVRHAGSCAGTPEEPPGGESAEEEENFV
# [9] = target: Dickkopf-related protein 1 (Homo sapiens) (UniProt O94907); test: DKK1 binders on small-molecule microarrays, primary screen, biochemical, small-molecule microarray, 635 nm fluorescence scan (AID 1106); details: DKK1 binding, higher = more signal;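 also: score merges emission near 667 nm with signal to noise over three replicate slides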
# Chain of Dickkopf-related protein 1 (Homo sapiens) (O94907 whole entry, looked up): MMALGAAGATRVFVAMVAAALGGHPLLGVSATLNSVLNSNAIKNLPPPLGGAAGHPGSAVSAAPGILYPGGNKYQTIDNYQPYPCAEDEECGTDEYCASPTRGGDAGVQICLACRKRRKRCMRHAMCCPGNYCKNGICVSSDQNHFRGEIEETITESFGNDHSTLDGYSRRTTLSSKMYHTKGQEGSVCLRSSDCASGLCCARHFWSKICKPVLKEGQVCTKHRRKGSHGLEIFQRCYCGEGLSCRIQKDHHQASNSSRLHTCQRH
# [10] = test system: Inhibin beta A chain (activin A); test: INHBA (activin A) binders on microarrays, primary screen, biochemical, small-molecule microarray, 635 nm fluorescence scan (AID 1107); details: small-molecule microarray binding, higher = more signal;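 also: mouse activin A protein probed at 4.33 µg/mL on printed slides; score merges bound-protein fluorescence near 667 nm with spot signal-to-noise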
# [11] = test system: Human papillomavirus type 1a protein E7 (residues 44-93); test: HPV1a E7 fragment binders on microarrays, primary screen, biochemical, small-molecule microarray, residues 44-93, 635 nm fluorescence (AID 1108); details: small-molecule microarray binding, fluorescence 635 nm; higher = more signal;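 also: E7 fragment applied at 1 µg/mL in TBST for 1 h at 4 C; score combines spot fluorescence with its signal to noise ratio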
# [12] = modulators of HCV replicon luciferase signal, primary screen, HCV replication inhibitor project, Huh7 cells, luciferase reporter (AID 1109); details: 48 h, higher = more signal;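 also: huh7 hepatoma cells harbouring a luciferase neomycin HCV replicon reporter; luciferase luminescence as measure of HCV replicon replication; test concentration not given here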
# [13] = target: Left-right determination factor 2 (Homo sapiens) (UniProt O00292); test: LEFTY2 binders on small-molecule microarrays, primary screen, biochemical, small-molecule microarray, 635 nm fluorescence scan (AID 1110); details: LEFTY2 binding, higher = more signal
# Chain of Left-right determination factor 2 (Homo sapiens) (O00292 whole entry, looked up): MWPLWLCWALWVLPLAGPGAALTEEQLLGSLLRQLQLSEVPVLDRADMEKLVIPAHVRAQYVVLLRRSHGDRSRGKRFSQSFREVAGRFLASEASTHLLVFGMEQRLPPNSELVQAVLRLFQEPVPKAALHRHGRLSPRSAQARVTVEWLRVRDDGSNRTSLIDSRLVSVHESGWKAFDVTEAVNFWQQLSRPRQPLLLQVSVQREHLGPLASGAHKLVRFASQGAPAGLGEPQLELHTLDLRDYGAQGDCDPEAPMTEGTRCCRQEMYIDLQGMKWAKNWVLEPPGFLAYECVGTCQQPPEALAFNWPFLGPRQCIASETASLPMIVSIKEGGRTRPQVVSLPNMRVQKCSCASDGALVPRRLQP
# [14] = target: Calmodulin-1 (Homo sapiens) (UniProt P0DP23); test: CALM1 binders on microarrays, EGTA buffer, profiling panel, biochemical, small-molecule microarray, Cy5-labelled CALM1 (AID 1111); details: Cy5-CALM1 binding fluorescence, higher = more signal;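 also: labelled calmodulin applied in Tris saline Tween buffer holding calcium plus EGTA and DTT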
# [15] = target: Calmodulin-1 (Homo sapiens) (UniProt P0DP23); test: calcium-bound CALM1 binders on microarrays, profiling panel, artefact control for SMM control-protein annotation, biochemical, small-molecule microarray, Cy5-labelled CALM1, plus calcium (AID 1112); details: Cy5-CALM1 binding fluorescence, higher = more signal;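 also: score merges spot fluorescence with signal to noise from triplicate slides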
# [16] = small-molecule microarray binders of probe aWnt5a, primary screen, biochemical, biotinylated probe, 635/667 nm fluorescence (AID 1113); details: higher = more signal;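 also: score merges 667 nm fluorescence intensity with signal-to-noise per printed feature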
# [17] = small-molecule microarray binders of probe aShh, primary screen, biochemical, biotinylated probe, 635/667 nm fluorescence (AID 1114); details: higher = more signal;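 also: probe is biotin-labelled aShh protein from a stem cell growth factor screen; measures binding of labelled protein to compounds printed on the slide; score merges feature fluorescence at 667 nm with signal-to-noise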
# [18] = small-molecule microarray binders of probe aNog, primary screen, biochemical, biotinylated probe, 635/667 nm fluorescence (AID 1115); details: higher = more signal;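 also: probe is biotinylated aNog protein used at 0.15 µg/mL for 1 h at 4 C; z-score combines 667 nm fluorescence of each spot with its signal to noise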
# [19] = target: Torsin-1A-interacting protein 1 (Homo sapiens) (UniProt Q5JTV8); test: LAP1 binders from COS7 cell lysate, primary screen, small-molecule microarray, 635/667 nm fluorescence (AID 1116); details: COS7-hLAP1 lysate binding, 635 nm fluorescence, higher = more signal
# Chain of Torsin-1A-interacting protein 1 (Homo sapiens) (Q5JTV8 whole entry, looked up): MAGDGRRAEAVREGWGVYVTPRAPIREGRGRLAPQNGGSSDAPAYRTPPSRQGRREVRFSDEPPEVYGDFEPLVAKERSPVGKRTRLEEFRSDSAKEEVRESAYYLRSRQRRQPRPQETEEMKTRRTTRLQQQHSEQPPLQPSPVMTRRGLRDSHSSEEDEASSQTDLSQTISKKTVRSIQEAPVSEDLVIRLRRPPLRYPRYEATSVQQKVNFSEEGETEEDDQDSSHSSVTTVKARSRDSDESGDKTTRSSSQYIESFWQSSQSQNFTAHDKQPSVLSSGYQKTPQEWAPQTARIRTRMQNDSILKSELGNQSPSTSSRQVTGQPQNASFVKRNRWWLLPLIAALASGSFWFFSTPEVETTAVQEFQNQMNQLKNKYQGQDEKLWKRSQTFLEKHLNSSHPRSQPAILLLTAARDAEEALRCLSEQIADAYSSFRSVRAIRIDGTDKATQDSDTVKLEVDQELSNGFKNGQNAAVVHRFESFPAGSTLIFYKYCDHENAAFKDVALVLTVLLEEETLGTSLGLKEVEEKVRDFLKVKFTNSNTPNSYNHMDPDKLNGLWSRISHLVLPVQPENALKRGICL
# [20] = target: Alpha-bungarotoxin (Bungarus multicinctus) (UniProt P60615); test: alpha-bungarotoxin binders on microarray, profiling panel, artefact control for SMM control protein annotation, biochemical, small-molecule microarray, Alexa647 label, 635/667 nm fluorescence (AID 1117); details: alpha-BTX-A647 binding fluorescence, higher = more signal
# Chain of Alpha-bungarotoxin (Bungarus multicinctus) (P60615 whole entry, looked up): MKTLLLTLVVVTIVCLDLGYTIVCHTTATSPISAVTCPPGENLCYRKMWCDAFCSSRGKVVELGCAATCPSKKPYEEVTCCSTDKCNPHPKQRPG
Structure (SMILES),composite z-score [1],composite z-score [2],composite z-score [3],z-score [4],composite z-score [5],composite z-score [6],composite z-score [7],composite z-score [8],composite z-score [9],composite z-score [10],composite z-score [11],z-score [12],composite z-score [13],composite z-score [14],composite z-score [15],composite z-score [16],composite z-score [17],composite z-score [18],composite z-score [19],composite z-score [20]
CN1C2C=C(c3ccc(CO)cc3)C(C3C(=O)N(C(N)=O)C(=O)C32)C1c1cccs1 (stereo not given),1.41,-0.0009,0.549,-0.795 (inactive),0.25,-0.148,0.136,-0.623,-0.72,1.02,-0.232,0.374,0.217,0.45,0.47,-0.156,-0.0769,0.408,1.24,-1.09
CC(=O)Nc1ccc([C@H]2[C@H](C)CC[C@H]3C(=O)N4[C@@H](CC[C@@H](C)[C@@H]4c4ccc(NC(C)=O)cc4)C(=O)N32)cc1,0.75,0.368,-0.286,0.209 (inactive),1,1.17,0.168,0.845,0.759,0.213,0.946,-0.288,0.72,0.184,-0.346,-0.176,0.168,0.33,0.424,0.884
CO[C@H]1COC(=O)[C@H](CCSC)NC(=O)CC=C[C@@H](C)COC(=O)[C@@H](OCc2ccccc2)C=C[C@@H]1C,0.979,0.981,-1.41,-0.342 (inactive),0.485,0.743,0.574,1.15,2,0.397,-0.457,-0.704,1.23,-0.86,-1.6,-0.182,-0.1,-0.541,-0.0258,-0.414
COc1cc(CO)cc(I)c1O[C@H]1C=C(C(=O)NCCO)C[C@@H](N(CC2CCCCC2)C(=O)c2cc3ccccc3oc2=O)[C@@H]1O,-0.375,-0.34,-0.293,-0.00607 (inactive),0.975,0.0996,0.6,0.797,0.174,0.14,-0.376,0.806,0.252,0.0059,-0.857,-0.185,-0.0904,-0.446,0.646,-0.431
CSCC[C@@H]1NC(=O)CC=C[C@@H](C)COC(=O)[C@H](CCSC)NC(=O)CC=C[C@@H](C)COC1=O,-0.191,-0.396,-0.607,-1.02 (inactive),0.435,0.0287,0.434,0.678,1.12,-0.149,-0.507,-0.116,0.42,-1.21,-0.58,-0.168,0.0756,-0.255,-0.242,-0.222
O=C1NC(=O)C2C1C=CC(C(O)C=Cc1ccc([N+](=O)[O-])cc1)N2Nc1ccccn1 (stereo not given),1.1,0.141,0.239,1.5 (inactive),0.267,-0.0039,1.07,0.479,0.697,1.32,-0.581,0.807,0.909,-0.438,-0.544,-0.14,0.265,-0.142,1.45,0.224
COc1cc2c(cc1OC)CN(C(=O)[C@H]1[C@@H]3C(=O)O[C@@H](c4ccccc4)[C@@H](c4ccccc4)N3[C@@H](c3ccc(O)cc3)[C@]13C(=O)Nc1ccc(C#CC4(O)CCCCCC4)cc13)CC2,1.75,0.458,0.46,-0.81 (inactive),1.4,1.36,0.853,1.46,1.1,0.616,1.4,-1.47,1.36,2.21,1.2,0.808,0.382,2.35,3.48,2.79
CC(c1ccccc1)C(O)C1C=CC2C(=O)N(C)C(=O)C2N1N(c1ccccc1)c1ccccc1 (stereo not given),0.0872,1.01,1.2,1.05 (inactive),0.234,0.187,-0.451,0.0656,-0.623,1.41,-0.304,0.37,-0.789,1.08,0.723,-0.0057,0.809,0.332,0.765,-0.212
CC1CC/C=C\[C@H]2OC34C=CCN(Cn5nnc6ccccc65)C(=O)[C@H]3N(C(C)CO)C(=O)[C@@H]4C2C(=O)O1 (stereo not given in full),1.26,-0.0466,0.201,0.825 (inactive),0.0056,-0.837,-0.848,-0.814,-0.936,0.494,-0.132,-0.276,-0.371,-0.45,-0.223,-0.184,-0.123,0.34,0.413,-0.465
Cc1ccc(S(=O)(=O)N2[C@@H](c3ccccc3)C(C(=O)O)=CC[C@H]2c2ccccc2)cc1,0.0714,0.153,0.431,-0.258 (inactive),0.476,-0.0481,0.197,0.169,-0.454,0.512,0.433,0.498,-0.363,0.526,0.355,0.0317,-0.0709,0.109,-0.701,0.317
C=CCC(OC(C)=O)[C@@H]1[C@@H](N(Cc2ccc(-c3ccccc3)cc2)C(=O)c2ccc(C)cc2)c2cc(OCCCO)ccc2N1C(=O)c1ccc(-c2ccccc2)cc1 (stereo not given in full),-0.151,0.434,0.536,-2.28 (inactive),0.104,-0.176,-0.0222,-0.023,-0.0546,1.42,-0.0852,-0.13,0.181,0.218,1.22,-0.101,0.0611,0.15,0.116,0.523
